Shown are actives, neighbours in structure and some others; about 3.1% of the full set was active somewhere.
S1P3 antag: S1P3 (human) receptor antagonism. Q99500. CHO S1P3 NFAT-BLA reporter, FRET fluorescence, antagonist mode. inhibition, % at 4.98 µM. actives 0.27% (n = 170,000). AID 485;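 active means inhibition above the plate cutoff, the mean inhibition of test wells on that plate plus 3 SD, cut at about 28% in these data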;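 further: cells challenged with S1P at its EC80 of 0.8 µM; blue over green emission ratio from cleaved BLA substrate after 4 h stimulation; 0% = S1P-stimulated wells and 100% = unstimulated DMSO-only wells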
Target sequence (Q99500 whole entry, looked up): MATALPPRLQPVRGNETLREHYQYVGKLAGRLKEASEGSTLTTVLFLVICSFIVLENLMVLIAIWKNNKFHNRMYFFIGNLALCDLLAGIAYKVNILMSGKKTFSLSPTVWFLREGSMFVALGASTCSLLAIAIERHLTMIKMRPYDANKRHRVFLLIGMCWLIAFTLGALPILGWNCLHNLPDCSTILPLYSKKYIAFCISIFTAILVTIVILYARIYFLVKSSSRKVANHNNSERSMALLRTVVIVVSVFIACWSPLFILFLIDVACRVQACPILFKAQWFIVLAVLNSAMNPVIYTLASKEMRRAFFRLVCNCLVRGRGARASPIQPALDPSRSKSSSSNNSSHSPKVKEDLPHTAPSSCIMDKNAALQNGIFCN
EP2 antag: blocks the human prostaglandin E2 receptor EP2; inhibition, % at 25 µM; C6 glioma cells expressing human EP2, cAMP TR-FRET; cells stimulated with saturating PGE2; P43116; actives 0.52% (n = 260,000);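 active means percent inhibition above 40 after rounding to a whole number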;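 further: rat C6 glioma host cells with rolipram phosphodiesterase inhibitor present; the protocol text gives 20 µM as final concentration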
Target sequence (P43116 whole entry, looked up): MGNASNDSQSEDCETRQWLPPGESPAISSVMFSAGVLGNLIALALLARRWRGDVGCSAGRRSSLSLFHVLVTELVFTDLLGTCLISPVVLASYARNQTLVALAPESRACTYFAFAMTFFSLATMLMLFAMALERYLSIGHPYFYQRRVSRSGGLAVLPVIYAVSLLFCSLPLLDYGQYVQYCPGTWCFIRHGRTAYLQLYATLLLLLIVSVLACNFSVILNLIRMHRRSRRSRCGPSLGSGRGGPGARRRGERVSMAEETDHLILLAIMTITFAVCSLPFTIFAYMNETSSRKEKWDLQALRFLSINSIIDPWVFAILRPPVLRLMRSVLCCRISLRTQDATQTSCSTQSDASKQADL
EP2 mod: EP2 receptor (human) modulation; P43116; EP2-expressing cells, cAMP HTRF FRET, PGE2 co-stimulation; induction, % at 25 µM; actives 0.83% (n = 260,000);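 active means compounds whose cAMP rise, as percent of the full-agonist control response, exceeds 60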;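 further: rat C6 glioma line stably carrying human EP2 under a CMV promoter; the protocol text gives 20 µM as final concentration; 100% = response of wells given 1 µM PGE2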
KCC2 mod: modulates chloride dependent transport by human KCC2; B-score of Tl+ flux slope (higher = more flux/activation; lower = inhibition) at 10 µM; actives 2.2% (n = 190,000); KCC2 cells, thallium flux FluoZin-2 fluorescence; AID 1456; Q9H2X9;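 active means thallium flux slope and its plate-corrected score both differing from the plate sample mean at a set confidence after two filtering rounds, in either direction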;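 further: slope of fluorescence scaled to starting intensity during 10 to 20 s after thallium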
KCC2 secondary: confirmation of human KCC2 transport modulators; shares compounds with KCC2 mod; HEK293-KCC2, thallium flux, FluoZin2 fluorescence; hits give high values; normalised thallium flux (F/F0 slope) at 10 µM; actives 15% (n = 3,700);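 active means thallium flux slope above the same plate's solvent-only control mean plus 3 SD; inconclusive means the two replicate wells disagree; inactive means no significant difference from solvent-only control wells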
KCC2 bumet counter: thallium flux despite bumetanide block in KCC2 cells, secondary assay 3; shares compounds with KCC2 mod; HEK293-KCC2 + bumetanide/ouabain, thallium flux FluoZin2; hits give high values; normalized thallium flux at 10 µM; actives 49% (n = 3,700);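 active means thallium entry rate above the same plate's blocked-transporter control wells by more than 3 SD; inconclusive means the two repeat wells disagree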;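 further: raw slope of fluorescence over initial fluorescence between 10 and 20 s after thallium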
KCC2 secondary2: confirmation of human KCC2 transport modulators. shares compounds with KCC2 mod. HEK293-KCC2, thallium flux FluoZin2 fluorescence; actives lie on both sides; F/F0 rise rate, 10–20 s post-thallium. normalized thallium flux at 10 µM. actives 23% (n = 3,700). AID 1715;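 active means thallium flux slope more than 3 SD above or below the plate's solvent-only control mean, mostly below; inconclusive means the two repeat wells disagreed; inactive means no significant shift from solvent-only controls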;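 further: raw slope with 0.1% DMSO as baseline and bumetanide as block control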
HEK293 Tl flux: parental HEK flux effect, counter-screen; HEK293 parental cells, thallium flux FluoZin2, ouabain; baseline-ratio fluorescence slope, 10–20 s after thallium; shares compounds with KCC2 mod; thallium flux rate (normalised fluorescence) at 10 µM; actives 46% (n = 3,700); AID 1716;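 active means thallium flux rate significantly above the same plate's solvent-only control wells, beyond their mean plus 3 SD; inconclusive means the two replicate wells gave conflicting results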
KCC2 retest ouab: modulates human KCC2 on retest with ouabain. shares compounds with KCC2 mod. HEK293-KCC2, thallium flux FluoZin2 fluorescence; bidirectional: low = inhibitor, high = activator. raw Tl+ flux slope (below DMSO = inhibition, above = activation) at 10 µM. actives 48% (n = 3,700);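 active means thallium flux slope beyond 3 SD from same-plate DMSO control mean in most replicates, usually higher, sometimes lower; inconclusive means repeat tests gave conflicting results; inactive means no significant difference from controls in most replicates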;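 further: slope of initial-normalized fluorescence between seconds 10 and 20 after thallium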
HEK counter2: parental HEK flux effect, counter-screen 2; shares compounds with KCC2 mod; AID 1718; HEK293 parental, thallium flux FluoZin-2 fluorescence slope; actives 33% (n = 3,700); thallium flux slope at 10 µM;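 active means thallium flux slope above the same plate's solvent-control mean plus 3 SD in both duplicate wells; inconclusive means duplicate wells that disagreed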;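 further: run without ouabain in cells lacking the KCC2 cotransporter; slope of fluorescence scaled to its starting value between 10 and 20 s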
* marks the source's active call; other numbers are inactive results; u = inconclusive; x = not tested or not shown.

SMILES	S1P3 antag	EP2 antag	EP2 mod	KCC2 mod	KCC2 secondary	KCC2 bumet counter	KCC2 secondary2	HEK293 Tl flux	KCC2 retest ouab	HEK counter2
CCOc1cccc(/C=N/Nc2nc(N3CCCC3)nc(N3CCCC3)n2)c1O	11	6	-25	-4.5*	0.01	0.0065	0.034	0.0074	0.021	0.011*
Cc1csc(N(C)C(=O)CSc2nnc(COc3cccc4ccccc34)o2)n1	15	14	-21	x	0.007	0.006	0.027	0.0063	0.015*	0.0091
CCOc1ccc(Br)cc1S(=O)(=O)NCc1ccncc1	-20	6	15	0.013	x	x	x	x	x	x
CN=c1scc(-c2ccc(F)cc2)n1/N=C/c1ccc(O)c(O)c1	-12	4	-42	-4.2*	0.0048	0.0051	0.023*	0.0069	0.015*	u
C=CCn1c(SCC(=O)c2ccccc2)nnc1-c1ccc2c(c1)OCO2	x	x	-35	-2.3	0.01	0.0068	0.033	0.0075	0.021	u
CCCCCCC(=O)NNC(=O)c1c(O)c2ccccc2n(CCC)c1=O	-102	6	-15	2.6	x	x	x	x	x	x
CCc1ccc(-c2csc(NC(=O)C3CCCO3)c2C(=O)OC(C)C)cc1 (configuration not stated)	x	6	57	0.78	x	x	x	x	x	x
O=C(Nc1nc2ccc(S(=O)(=O)N3CCCCC3)cc2s1)c1ccncc1	-27	11	9	-6.2*	0.0068	0.0048	0.032	0.0071	0.02	0.0098
COc1ccc(S(=O)(=O)N2CCC(C(=O)Nc3nc4ccc(NC(C)=O)cc4s3)CC2)cc1	x	10	-76	x	x	x	x	x	x	x
COC(=O)CN1C(=O)C2(C(C#N)=C(N)Oc3c2c(C)nn3-c2ccccc2)c2ccccc21 (configuration not stated)	-2	6	1	3.9*	0.0072	0.0057*	0.029	0.0083	0.018	0.012
O=C(CN1CCCCC1)Nc1cc(Cl)ccc1Oc1ccccc1	22	1	50	0.98	x	x	x	x	x	x
c1cc2c(cc1Oc1nc(N3CCOCC3)nc(N3CCOCC3)n1)OCO2	6	10	-9	0.22	x	x	x	x	x	x
Cn1nnnc1SCCNCc1ccncc1	-15	7	14	x	0.0093	0.0072	0.03	u	0.021	0.0095
O=C(NNC(=O)C1CC2CCC1C2)c1sc2ccccc2c1Cl (configuration not stated)	12	5	-3	9.5*	0.01	0.041*	0.031	0.019*	0.025	0.012*
COC(=O)c1c(NC(=S)Nc2ccccc2Cl)sc(C)c1C	x	17	15	6.3*	0.013*	0.022*	0.03	0.014*	u	0.012*
CCc1nnc(NC(=O)C2CCCN(S(=O)(=O)c3ccccc3)C2)s1 (configuration not stated)	x	-3	8	x	u	0.0054	0.03	0.0071	0.019	0.01
CCOC(=O)c1cc(CC)sc1NC(=O)CCC(=O)OC	x	9	20	x	x	x	x	x	x	x
COCCN(C(=O)CSc1nc2ccccc2c(=O)n1CC(C)C)c1c(N)n(Cc2ccccc2)c(=O)[nH]c1=O	-16	7	12	13*	0.012*	0.054*	0.037	0.024*	0.05*	0.016*
CC(C)n1c(O)c(N=NC(=O)C2COc3ccccc3O2)c2ccccc21 (configuration not stated)	18	4	49	10*	0.0081	0.028*	0.033	0.03*	0.031*	0.026*
Cc1ccc(NC(=O)C(C)Sc2nc(=O)cc(N)n2-c2ccccc2)cc1 (configuration not stated)	x	14	6	x	0.0084	0.0065	0.032	0.004	0.018	0.011
CC(=O)c1c(C)cc(C)c(CSc2nnc(-c3ccco3)o2)c1C	-21	7	-1	6*	0.0058	0.0041	u	u	0.018	0.0097
N#Cc1c(NC(=O)c2ccccc2)sc2c1CCC2	x	16	-8	x	0.0066	0.0041	0.028	0.0075	0.018	0.01
COc1ccc(-c2csc3nc(-c4ccccc4F)oc(=O)c23)cc1	4	9	8	1.5	x	x	x	x	x	x
COc1ccc(N2CCN(C(=O)C3CCCN(S(=O)(=O)c4cccc5cccnc45)C3)CC2)cc1 (configuration not stated)	-1	5	0	-0.036	x	x	x	x	x	x
N=C1S/C(=C\c2ccco2)C(=O)N1c1nccs1	-24	5	-22	19*	0.028*	0.075*	u	0.028*	0.049*	0.015*
SMILES	S1P3 antag	EP2 antag	EP2 mod	KCC2 mod	KCC2 secondary	KCC2 bumet counter	KCC2 secondary2	HEK293 Tl flux	KCC2 retest ouab	HEK counter2
CN(C)CCNC(=O)c1ccc(Cl)s1	-5	9	2	7.3*	0.0099	0.0067	0.032	0.0074	0.05	u
CC(=O)c1ccc(NC(=O)c2ccccc2Sc2ncnc3sc(C)c(C)c23)cc1	-2	10	10	0.086	x	x	x	x	x	x
CCOCCCn1c(=S)[nH]c2cc3c(cc2c1=O)OCO3	x	x	27	5.7*	u	0.043*	0.035	0.019*	0.04*	u
O=C(Cn1nnc(-c2ccccc2)n1)Nc1ccccc1Br	x	4	-7	x	x	x	x	x	x	x
COc1ccc(N/N=C(/C#N)S(=O)(=O)C(C)(C)C)cc1	-11	2	-29	0.17	x	x	x	x	x	x
O=C(CN1CCC(O)(c2ccccn2)CC1)Nc1nc2c(s1)CCCC2	x	x	-19	x	x	x	x	x	x	x
O=C(NC(=S)NNC(=O)c1ccccc1O)c1ccco1	-17	7	17	3.5*	0.011	0.013*	0.035	u	u	0.011
Cc1ccc(NN2C(=O)C=CC2=O)cc1	7	5	13	0.028	x	x	x	x	x	x
COCCNc1c(C)c(C)nc2c(-c3ccc(OC)cc3)c(C)nn12	x	x	-9	x	x	x	x	x	x	x
CCOC(=O)C1CCCN(C/C(O)=C(\C#N)c2nc(-c3ccc(Cl)cc3)cs2)C1 (configuration not stated)	-10	19	-12	-3.5*	0.0084	0.0047	0.024*	0.0073	0.018*	0.01
CCOc1ccc(N2C(=O)C3Sc4[nH]c(=O)sc4C(c4ccc(OC)c(OC)c4)C3C2=O)cc1 (configuration not stated)	6	5	12	-3.8	x	x	x	x	x	x
O=C1NC(=S)S/C1=C/c1ccc(Oc2cnccn2)cc1	-17	4	-19	x	0.012*	0.038*	0.029	0.012*	0.037*	u
COCCn1c(-c2ccc(Cl)cc2Cl)nc2c(c(=O)c3ccccc3n2C)c1=O	-4	10	12	-3.4*	0.006	0.0047	0.024*	u	0.013*	0.0096
O=C1NC(=O)/C(=C\c2ccc(Oc3cnccn3)cc2)S1	0	11	12	-0.6	x	x	x	x	x	x

Screens from PubChem BioAssay.
